Data published in PubChem BioAssay AID1159580 (chemical genetic matrix, 2015).
Values joined by “and” are separate entries in the source; they are usually repeats but may differ in a detail not shown here. Identical values can stand only once. About 2,000 (36%) of roughly 5,500 compounds were called active. Roughly 18% stayed inconclusive and do not appear here. No stated cut-off is given here; in the data, active means normalized growth mostly below about 0.91 (no sharp cut-off); inconclusive means no clear call, values can overlap the other calls; inactive means mostly above about 0.92. The list shows a part of the results.

Test: chemical genetic growth profiling, strain panel (AID 1159580);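 further: tested at 20 µM; growth read once vehicle control cultures reached saturation at 30 °C; 1 = growth at the plate median or of vehicle wells; lower values mean less growth of the strain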
Conditions: S. cerevisiae deletion strains, growth OD

Measured: normalized growth

C=CCc1ccc2c(c1)OCO2
active: locus YAL013W, strain DEP1, active compounds read low 0.863
inactive: locus YAL021C, strain ccr4, active compounds read low 1.02 | locus YAL026C, strain drs2, active compounds read low 1.04 | locus YAL030W, strain snc1, active compounds read low 1.01 | locus YBL061C, strain skt5, active compounds read low 1.02 | locus YBR009C, strain hhf1, active compounds read low 1.05 | locus YBR021W, strain FUR4, active compounds read low 1.03 | locus YBR023C, strain chs3, active compounds read low 1.03 | locus YBR171W, strain sec66, active compounds read low 1.02 | locus YBR229C, strain ROT2, active compounds read low 1.02 | locus YBR231C, strain swc5, active compounds read low 1.01 | locus YBR279W, strain paf1, active compounds read low 1.03 | locus YCL011C, strain gbp2, active compounds read low 1.03 | locus YCL016C, strain dcc1, active compounds read low 1.05 | locus YCL029C, strain bik1, active compounds read low 0.99 | locus YCL061C, strain MRC1, active compounds read low 1.06 | locus YCL069W, strain vba3, active compounds read low 1.01 | locus YCR088W, strain abp1, active compounds read low 1.02 | locus YDL005C, strain med2, active compounds read low 1.02 | locus YDL035C, strain GPR1, active compounds read low 1.03 | locus YDL040C, strain nat1, active compounds read low 1.01 | locus YDL074C, strain BRE1, active compounds read low 1.02 | locus YDL101C, strain DUN1, active compounds read low 0.999 | locus YDL185W, strain tfp1, active compounds read low 1.01 | locus YDL192W, strain arf1, active compounds read low 0.99 | locus YDR001C, strain nth1, active compounds read low 1.02 | locus YDR069C, strain doa4, active compounds read low 1.03 | locus YDR101C, strain arx1, active compounds read low 0.985 | locus YDR137W, strain rgp1, active compounds read low 1.05 | locus YDR159W, strain sac3, active compounds read low 0.976 | locus YDR162C, strain NBP2, active compounds read low 1.01 | locus YDR195W, strain ref2 0.982 | locus YDR297W, strain sur2, active compounds read low 1.01 | locus YDR318W, strain mcm21, active compounds read low 0.996 | locus YDR334W, strain swr1, active compounds read low 1.03 | locus YDR335W, strain msn5, active compounds read low 1.02 | locus YDR388W, active compounds read low 0.987 | locus YDR392W, strain spt3, active compounds read low 0.965 | locus YDR502C, strain sam2, active compounds read low 0.992 | locus YEL003W, strain gim4, active compounds read low 1.02 | locus YEL037C, strain rad23, active compounds read low 1.02 | locus YEL061C, strain CIN8 (second series), active compounds read low 1.02 | locus YEL061C, strain CIN8, active compounds read low 1 | locus YER015W, strain faa2, active compounds read low 1.01 | locus YER016W, strain bim1, active compounds read low 1 | locus YER110C, active compounds read low 0.982 | locus YER111C, strain swi4, active compounds read low 1.02 | locus YER155C, strain BEM2 (second series), active compounds read low 0.956 | locus YER155C, strain BEM2, active compounds read low 0.999 | locus YER167W, strain BCK2, active compounds read low 1.02 | locus YFR010W, strain ubp6, active compounds read low 1.05 | locus YGL078C, strain dbp3, active compounds read low 0.993 | locus YGL086W, strain mad1, active compounds read low 0.988 | locus YGL167C, strain pmr1, active compounds read low 1.02 | locus YGL173C, strain kem1, active compounds read low 1.02 | locus YGL227W, strain vid30, active compounds read low 1.01 | locus YGL240W, strain doc1, active compounds read low 0.972 | locus YGL248W, strain PDE1, active compounds read low 1.01 | locus YGL253W, strain hxk2, active compounds read low 1.04 | locus YGR135W, strain pre9, active compounds read low 1.01 | locus YGR229C, strain SMI1, active compounds read low 1.03 | locus YGR252W, strain gcn5, active compounds read low 1.06 | locus YHR013C, strain ard1, active compounds read low 1.06 | locus YHR027C, strain rpn1, active compounds read low 1.02 | locus YHR030C, strain SLT2, active compounds read low 1 and 0.954 | locus YHR079C, strain IRE1 (second series), active compounds read low 0.989 | locus YHR079C, strain IRE1, active compounds read low 0.965 | locus YHR094C, strain hxt1, active compounds read low 0.981 | locus YHR129C, strain ARP1, active compounds read low 1 | locus YHR142W, strain chs7, active compounds read low 1.07 | locus YHR200W, strain rpn10, active compounds read low 0.99 | locus YIL066C, strain RNR3, active compounds read low 1.02 | locus YIL073C, strain SPO22, active compounds read low 1.01 | locus YIL125W, strain kgd1, active compounds read low 0.988 | locus YIR030C, strain dcg1, active compounds read low 0.988 | locus YJL092W, strain hpr5, active compounds read low 1.03 | locus YJL095W, strain BCK1 (second series), active compounds read low 1.03 | locus YJL095W, strain BCK1, active compounds read low 1.01 | locus YJL115W, strain asf1, active compounds read low 1.02 | locus YJL129C, strain trk1, active compounds read low 1.01 | locus YJL134W, strain LCB3, active compounds read low 1 | locus YJL154C, strain vps35, active compounds read low 1.01 | locus YJL164C, strain tpk1, active compounds read low 1.04 | locus YJL166W, strain qcr8, active compounds read low 1.04 | locus YJL168C, strain set2, active compounds read low 0.987 | locus YJL187C, strain SWE1 (second series), active compounds read low 1.01 | locus YJL187C, strain SWE1, active compounds read low 1.03
